# Source: PubChem BioAssay
# Where “and” joins values, the source holds several entries; their conditions need not be identical. Identical values can stand only once. Calls of active or inactive are those of the source.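 Rule for the calls, unless noted: active = compounds whose cell count with miR-34 switched on is under 0.7 times the count with it off; inactive = the rest.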
# Legend:
# [1] = stimulators of nuclear beta-catenin in C2C12, primary screen, imaging, WNT3A-conditioned medium, mouse C2C12, NPC library (AID 1117326; in the data active = nuclear beta-catenin stimulation mostly above about 4.2%, no sharp cut-off; inactive = mostly below about 10%); conditions: stronger effect = higher value
# [2] = stimulators of insulin release from INS-1E, primary screen, cell-based, 5 mM glucose, NPC library (AID 1117329;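 active = compound raises insulin release from rat beta cells at 5 mM glucose, no numeric limit stated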); conditions: rat INS-1E insulin secretion, at 10 µM, stronger effect = higher value
# [3] = growth inhibition of GSK3B-pretreated HCT116 cells – cell-based, CellTiter-Glo, 0.2 to 20 µM (AID 1117336;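 active = compounds lowering colon cancer cell viability after pretreatment blocking the GSK3B kinase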); conditions: HCT116 viability after GSK3B inhibitor, at 20 µM, stronger effect = higher value
# [4] = inhibition of endothelial tube formation, primary screen, imaging, VEGF stimulated, CD31 staining, tube area, NPC library (AID 1117340;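 active = compound that reduces growth-factor-driven endothelial tube area in a mixed cell culture, no cutoff stated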); conditions: VEGF-stimulated ADSC/ECFC co-culture, at 10 µM, stronger effect = higher value
# [5] = glucagon-like peptide 1 release enhancers, primary assay, NCI-H716 cell line, NPC library (AID 1117341;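 active = compound raises GLP1 secretion from the human gut endocrine cells, with no numeric limit stated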); conditions: NCI-H716 cells, at 10 µM, stronger effect = higher value
# [6] = HCT116 colon cancer cell growth inhibition, primary screen, CellTiter-Glo luminescence, NPC library (AID 1117342;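 active = compounds that lower survival of HCT116 colon cancer cells in the luminescence readout, no numeric limit stated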); conditions: at 20 µM (top of the series)
# [7] = CellTiter-Glo luminescent readout of SW480 viability loss, NPC library primary (AID 1117343;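 active = compounds that lower viability of the colon cancer cells in the luminescence readout, with no numeric limit stated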); conditions: CellTiter-Glo luminescence; at 20 µM (top of the series) unless noted
# [8] = decreased DLD-1 cellular survival, CellTiter-Glo luminescent readout, NPC compound collection, primary HTS (AID 1117346;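 active = compounds that lower survival of DLD-1 colon cancer cells in the luminescence readout, no cutoff given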); conditions: DLD-1 viability, CellTiter-Glo luminescence; at 20 µM (top of the series)
# [9] = differential killing of epithelial or mesenchymal cells, primary screen, imaging, PC-3E GFP, TEM4-18 mCherry, co-culture (AID 1345086;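 active = compounds killing one labelled cell type while sparing the other, by normalised counts and ratio limits, not self-fluorescent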;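 for all read-outs here: cells exposed to compound for 72 h before imaging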;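 for red/green cell ratio (normalised): normalised mesenchymal count divided by normalised epithelial count so high means epithelial killing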); conditions: imaging cell counts, at 1 µM; for red/green cell ratio (normalised): actives lie on both sides, counts scaled to control wells, 1 = unselective
# [10] = sensitizers of A549 cells to miR-34 induction, primary screen, imaging, A549 dox-inducible miR-34, nuclei and caspase counts (AID 1347080); conditions: A549 miR-34 inducible, Hoechst nuclei count, 48 h
# [11] = survival rescue of mitochondrial mutant cells in low glucose, primary screen, MELAS cybrids, Rieske KO mouse fibroblasts, CellTiter-Glo (AID 1508586;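 active = mean z-score across replicates of 1.96 or higher in either the MELAS or the Rieske mutant cell line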;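 note: z relative to plate mean and SD of compound and empty wells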)
# [12] = biological target: NAD(+) hydrolase SARM1 (Homo sapiens) (UniProt Q6SZW1); assay: SARM1 TIR NADase inhibitors, cell lysate, NAD-Glo luminescence (AID 1508614;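 active = compound whose remaining NAD level is above about 45 nM, limit read from the data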;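 note: higher remaining NAD means stronger inhibition of SARM1 NADase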); conditions: SAM-TIR HEK293T lysate NADase, at 1 µM, stronger effect = higher value
# [13] = hESC survival regulators, cell-based (AID 493140; call rule not given here;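 note: cells exposed to compounds for four days before counting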); conditions: human embryonic stem cell survival screen; stronger effect = higher value
# [14] = liver-stage malaria parasite growth inhibition, primary screen, cell-based, HepG2, luciferase luminescence, HepG2 viability (AID 624349; in the data active = parasite load remaining mostly below about 12%, no sharp cut-off; inactive = mostly above about 10%;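 note: 100% = mean of DMSO negative control wells on the same plate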); conditions: P. berghei liver stage in HepG2, luciferase luminescence, concentration not given here; parasite load remaining: stronger effect = lower value; viability: measured here: HepG2 viability without parasites
# [15] = measured here: epithelial PC-3E GFP cell survival
# [16] = measured here: mesenchymal TEM4-18 mCherry cell survival
# [17] = stronger effect = lower value, cell number ratio, induced over uninduced
# [18] = measured here: relative caspase fold change +Dox/-Dox
# [19] = measured here: total cells with miR-34 induction, stronger effect = lower value
# [20] = measured here: total cells without miR-34 induction
# [21] = MELAS cybrid survival, CellTiter-Glo 48 h, stronger effect = higher value
# [22] = Rieske KO mouse fibroblast survival, CellTiter-Glo 72 h
# Sequence of NAD(+) hydrolase SARM1 (Homo sapiens) (Q6SZW1 whole entry, looked up): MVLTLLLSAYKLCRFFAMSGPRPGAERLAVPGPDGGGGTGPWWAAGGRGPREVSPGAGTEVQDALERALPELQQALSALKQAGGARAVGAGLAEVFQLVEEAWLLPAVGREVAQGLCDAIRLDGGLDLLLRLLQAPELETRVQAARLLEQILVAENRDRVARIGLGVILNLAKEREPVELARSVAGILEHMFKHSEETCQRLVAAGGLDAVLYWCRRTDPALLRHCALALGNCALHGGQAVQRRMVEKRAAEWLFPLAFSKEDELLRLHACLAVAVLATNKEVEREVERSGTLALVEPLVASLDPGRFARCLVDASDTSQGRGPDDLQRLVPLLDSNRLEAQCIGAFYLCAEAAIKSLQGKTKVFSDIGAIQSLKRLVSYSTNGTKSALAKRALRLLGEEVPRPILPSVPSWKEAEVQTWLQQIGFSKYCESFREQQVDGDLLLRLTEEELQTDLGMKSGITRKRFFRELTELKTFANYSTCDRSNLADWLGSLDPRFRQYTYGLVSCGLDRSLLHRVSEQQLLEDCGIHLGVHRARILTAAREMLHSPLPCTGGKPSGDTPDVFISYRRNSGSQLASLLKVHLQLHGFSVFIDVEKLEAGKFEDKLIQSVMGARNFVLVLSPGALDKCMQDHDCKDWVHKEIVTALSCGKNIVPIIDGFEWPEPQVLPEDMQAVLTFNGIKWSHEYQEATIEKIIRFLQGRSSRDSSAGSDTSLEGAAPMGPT
compound,measurement,setting,value
O=C1Cc2cc(CCN3CCN(c4nsc5ccccc45)CC3)c(Cl)cc2N1,nuclear beta-catenin stimulation,[1]; at 10 µM,0.7% (inactive)
same,nuclear beta-catenin stimulation,"[1]; stimulation, at 2 µM",0.6%
same,insulin secretion stimulation,[2],0.65% (inactive)
same,viability decrease,[3],117% (active)
same,tube area decrease,[4],22.4% (inactive)
same,GLP1 secretion stimulation,[5],2.9% (inactive)
same,inhibition of viability,[6],124% (active)
same,viability decrease (inhibition),[7],91.1% (active)
same,viability decrease (inhibition),[8],101% (active)
same,red/green cell ratio (normalised),[9],0.94 (inactive)
same,normalised cell number,[9]; [15],1.17
same,normalised cell number,[9]; [16],1.1
same,fold change,[10]; [17],0.799 (inactive) and 0.929 (inactive) and 0.946 (inactive)
same,fold change,[10]; [18],1.72 and 0.693 and 2.86
same,cell count,[10]; [19],4490 and 6730 and 8460
same,cell count,[10]; [20],5620 and 7240 and 8940
same,z-score,[11]; [21],-0.541 (inactive) and 0.954 (inactive)
same,z-score,[11]; [22],1.41 and -0.174
same,remaining NAD,[12],10 nM (inactive)
Clc1ccc(Cn2c(CN3CCCC3)nc3ccccc32)cc1,survival,[13],21.8 (inactive)
same,parasite load remaining,[14],30.7% (inactive) and 102% (inactive)
same,viability,[14],47.8% and 90.5%
same,nuclear beta-catenin stimulation,[1]; at 10 µM,3.1% (inactive)
same,nuclear beta-catenin stimulation,"[1]; stimulation, at 2 µM",3%
same,insulin secretion stimulation,[2],4.9% (inactive)
same,viability decrease,[3],-123% (inactive)
same,tube area decrease,[4],14.2% (inactive)
same,GLP1 secretion stimulation,[5],6.1% (inactive)
same,inhibition of viability,[6],34% (inactive)
same,viability decrease (inhibition),[7],61.5% (active)
same,viability decrease (inhibition),[8],19.7% (inactive)
same,red/green cell ratio (normalised),[9],0.77 (inactive)
same,normalised cell number,[9]; [15],1.28
same,normalised cell number,[9]; [16],0.98
same,fold change,[10]; [17],1.11 (inactive) and 0.92 (inactive)
same,fold change,[10]; [18],2.1 and 1.3
same,cell count,[10]; [19],5510 and 8130
same,cell count,[10]; [20],4960 and 8840
same,z-score,[11]; [21],0.821 (inactive)
same,z-score,[11]; [22],0.481
same,remaining NAD,[12],10 nM (inactive)
CCN(C)C(=O)Oc1cccc([C@H](C)N(C)C)c1,parasite load remaining,[14],32.3% (inactive)
same,viability,[14],99%
same,nuclear beta-catenin stimulation,[1]; at 10 µM,-0.2% (inactive)
same,nuclear beta-catenin stimulation,"[1]; stimulation, at 2 µM",0.4%
same,insulin secretion stimulation,[2],6.4% (inactive)
same,viability decrease,[3],5.7% (inactive)
same,tube area decrease,[4],-0.5% (inactive)
same,GLP1 secretion stimulation,[5],2.5% (inactive)
same,inhibition of viability,[6],25.9% (inactive)
same,viability decrease (inhibition),[7],17.2% (inactive)
same,viability decrease (inhibition),[8],0.2% (inactive)
same,red/green cell ratio (normalised),[9],1.13 (inactive)
same,normalised cell number,[9]; [15],1.24
same,normalised cell number,[9]; [16],1.4
same,fold change,[10]; [17],0.884 (inactive)
same,fold change,[10]; [18],1.13
same,cell count,[10]; [19],10100
same,cell count,[10]; [20],11400
same,z-score,[11]; [21],-0.629 (inactive) and -0.546 (inactive)
same,z-score,[11]; [22],-0.737 and -0.15
CC(=O)c1ccc2c(c1)N(CCCN(C)C)c1ccccc1S2,survival,[13],4.75 (inactive)
same,parasite load remaining,[14],84% (inactive) and 65.2% (inactive) and 28% (inactive)
same,viability,[14],104% and 77.6% and 98.4%
same,nuclear beta-catenin stimulation,[1]; at 10 µM,0.3% (inactive)
same,nuclear beta-catenin stimulation,"[1]; stimulation, at 2 µM",1.4%
same,insulin secretion stimulation,[2],17.4% (inactive)
same,viability decrease,[3],50.2% (active)
same,tube area decrease,[4],12.5% (inactive)
same,GLP1 secretion stimulation,[5],11.1% (inactive)
same,inhibition of viability,[6],55.9% (active)
same,viability decrease (inhibition),[7],110% (active)
same,viability decrease (inhibition),[8],24.9% (inactive)
same,red/green cell ratio (normalised),[9],0.9 (inactive)
same,normalised cell number,[9]; [15],0.98
same,normalised cell number,[9]; [16],0.88
same,fold change,[10]; [17],0.938 (inactive) and 0.873 (inactive) and 0.834 (inactive)
same,fold change,[10]; [18],0.931 and 1.11 and 5.05
same,cell count,[10]; [19],3460 and 8350 and 10600
same,cell count,[10]; [20],3690 and 9570 and 12700
same,z-score,[11]; [21],-0.172 (inactive)
same,z-score,[11]; [22],0.00604
same,remaining NAD,[12],10 nM (inactive)
O=C(O)CN(CCN(CC(=O)O)CC(=O)O)CCN(CC(=O)O)CC(=O)O,survival,[13],5 (inactive)
same,parasite load remaining,[14],120% (inactive) and 34.8% (inactive)
same,viability,[14],101% and 170%
same,nuclear beta-catenin stimulation,[1]; at 10 µM,-0.8% (inactive)
same,nuclear beta-catenin stimulation,"[1]; stimulation, at 2 µM",-1.5%
same,insulin secretion stimulation,[2],1.5% (inactive)
same,viability decrease,[3],79% (active)
same,tube area decrease,[4],-14.3% (inactive)
same,GLP1 secretion stimulation,[5],0.1% (inactive)
same,inhibition of viability,[6],53.1% (active)
same,viability decrease (inhibition),[7],79.5% (active)
same,viability decrease (inhibition),[8],31.1% (inactive)
same,red/green cell ratio (normalised),[9],1.45 (inactive)
same,normalised cell number,[9]; [15],0.48
same,normalised cell number,[9]; [16],0.7
same,fold change,[10]; [17],1.07 (inactive) and 0.79 (inactive) and 0.864 (inactive)
same,fold change,[10]; [18],1.26 and 1.98 and 3.01
same,cell count,[10]; [19],8980 and 7930 and 10700
same,cell count,[10]; [20],8380 and 10000 and 12300
same,z-score,[11]; [21],0.621 (inactive)
same,z-score,[11]; [22],0.97
same,remaining NAD,[12],10 nM (inactive)
NC(N)=NC(N)=NCCc1ccccc1,survival,[13],15 (inactive)
same,parasite load remaining,[14],-0.135% (inactive) and 69.8% (inactive) and 0.98% (inactive)
same,viability,[14],41.9% and 91.2% and 89.5%
same,nuclear beta-catenin stimulation,[1]; at 10 µM,0% (inactive)
same,nuclear beta-catenin stimulation,"[1]; stimulation, at 2 µM",1.1%
same,insulin secretion stimulation,[2],-0.2% (inactive)
same,viability decrease,[3],27.4% (inactive)
same,tube area decrease,[4],27.6% (inactive)
same,GLP1 secretion stimulation,[5],-0.4% (inactive)
same,inhibition of viability,[6],9.6% (inactive)
same,viability decrease (inhibition),[7],70.3% (active)
same,viability decrease (inhibition),[8],9.45% (inactive)
same,red/green cell ratio (normalised),[9],0.86 (inactive)
same,normalised cell number,[9]; [15],1.06
same,normalised cell number,[9]; [16],0.91
same,z-score,[11]; [21],-0.896 (inactive) and -0.373 (inactive) and -0.362 (inactive)
same,z-score,[11]; [22],-0.647 and 0.306 and -0.384
same,remaining NAD,[12],10 nM (inactive)
CC(C)(Oc1ccc(C2CC2(Cl)Cl)cc1)C(=O)O (stereo not given),survival,[13],3.17 (inactive)
same,parasite load remaining,[14],67% (inactive)
same,viability,[14],69.5%
same,nuclear beta-catenin stimulation,[1]; at 10 µM,-1.2% (inactive)
same,nuclear beta-catenin stimulation,"[1]; stimulation, at 2 µM",-1%
same,insulin secretion stimulation,[2],-1.6% (inactive)
same,viability decrease,[3],0.1% (inactive)
same,tube area decrease,[4],-3% (inactive)
same,GLP1 secretion stimulation,[5],1.4% (active)
same,inhibition of viability,[6],-3.5% (inactive)
same,viability decrease (inhibition),[7],-7.2% (inactive)
same,viability decrease (inhibition),[8],-11.1% (inactive)
same,red/green cell ratio (normalised),[9],1.11 (inactive)
same,normalised cell number,[9]; [15],1.15
same,normalised cell number,[9]; [16],1.28
same,fold change,[10]; [17],1.01 (inactive) and 0.95 (inactive) and 0.923 (inactive)
same,fold change,[10]; [18],2.14 and 0.705 and 0.604
same,cell count,[10]; [19],9720 and 9780 and 8880
same,cell count,[10]; [20],9650 and 10300 and 9610
same,z-score,[11]; [21],-0.289 (inactive) and 0.864 (inactive)
same,z-score,[11]; [22],-0.625 and 0.179
same,remaining NAD,[12],10 nM (inactive)
